Peg3 prom inh = Peg3 promoter-driven luciferase inhibitors, primary screen, cell-based, HeLa, luciferase luminescence; 1.7% of 360,000 active; HeLa PEG-Prom luciferase reporter, overnight; inhibition, % at 20 µM; AID 588405, 2011;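 active means inhibition of at least 50% at 20 µM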
HIF-2a inh = HIF-2a reporter inhibitors, primary screen, luminescence, 786-0 RCC cells; 0.72% of 360,000 active; inhibition, % at 18.8 µM; 786-0 RCC cells HIF-2a reporter, luciferase luminescence, overnight;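 active means inhibition of the luminescence signal of 40% or more relative to plate controls, in a single-dose primary screen at 18.75 µM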
Shn3 inh set2 = reduction of Shn3 3'UTR firefly luciferase signal, primary screen, Schnurri-3 inhibitor project, cell-based, Clone20 osteoblasts, set 2 | AID 588674, 2011 | Clone20 osteoblast Shn3 3'UTR firefly luciferase, 24 h | inhibition, % at 12.5 µM | 0.52% of 360,000 active;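 active means mean inhibition of at least 75% with every replicate also reaching 75%; inconclusive means mean inhibition at least 75% but some replicate below; inactive means mean inhibition below 75%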;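 further: 0% = median of neutral control wells and 100% = pilot-screen positive control compound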
CF NFkB block = inhibitors of PAF-induced NF-kB signaling, primary screen, cell-based, GFP fluorescence, uHTS | KKLEB NF-kB-GFP reporter, GFP fluorescence overnight | inhibition, % at 5 µM | 0.86% of 360,000 active;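 active means at least 50% inhibition at 5 µM, scaled per plate between neutral and stimulator controls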;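 further: PAF is a Pseudomonas aeruginosa culture filtrate used as stimulus; plate controls were PAF-stimulated DMSO wells for no effect and unstimulated DMSO wells for full effect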
MITF TRPM1 inh = inhibitors of MITF-dependent TRPM1 promoter reporter, primary screen, cell-based, SK-MEL-5, single point, luciferase. 0.83% of 330,000 active. SK-MEL-5 TRPM1 promoter luciferase, 24 h. inhibition, % at 12.5 µM;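 active means mean inhibition across replicates of 60% or more, whatever share of single replicates reaches that level; inconclusive means some that reach 60%, reason not given; inactive means mean inhibition across replicates below 60%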
KKLEB cytotox = cytotoxicity in KKLEB CF airway cells, primary screen, cytotoxicity control for CF NF-kB inhibitor project, cell-based, uHTS, fluorescence assay plates | KKLEB CF airway cells viability, ATPlite luminescence, overnight; active compounds read low; cells stimulated with P. aeruginosa culture filtrate | activity change (cytotoxicity), % at 5 µM | 0.36% of 360,000 active | AID 602141, 2011;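 active means corrected activity change at or below -50% at 5 µM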
Numbers without * were called inactive; u = inconclusive; x = no result given. Only some compounds are listed: those with a hit (about 2.8% of all), similar ones and a draw of the others.

SMILES	Peg3 prom inh	HIF-2a inh	Shn3 inh set2	CF NFkB block	MITF TRPM1 inh	KKLEB cytotox
CC(C)(C)c1ccc(C(=O)Nc2ccc(O)c3c(=O)cc(-c4cccc(Cl)c4)oc23)cc1	3	-22	5	26	31	-20
O=C(/C=C/c1ccnc2ccccc12)c1cccs1	102*	-98	-5	61*	31	-14
CNC[C@H](CC1CCCCC1)NC[C@H](CO)NCC1(c2ccccc2)CC1	-19	3	1	-8	66*	-11
CCCOC(=O)c1c(-c2ccc(C)cc2C)csc1NC(=O)C1C2CCC(O2)C1C(=O)O (stereo not drawn)	3	21	-3	-10	-9	-7
O=C(/C=C/c1ccco1)Oc1cc(Br)cc(/C=N/NC(=O)c2ccccc2O)c1	16	-165	94*	12	25	-18
Cc1cc(C(=O)OCC(=O)c2ccc(Cl)c([N+](=O)[O-])c2)c2cccc(C)c2n1	11	-1	23	-9	1	4
CCOC(=O)C1CCN(C(=O)c2sc3ncnc(N4CCC(C)CC4)c3c2C)CC1	5	-18	31	6	9	-3
O=C1C=C(NCc2ccccc2)c2ccccc2C1=O	17	19	37	30	104*	6
Cc1ccc(Cl)cc1N1CCN(C(=O)C2CCN(S(=O)(=O)c3c(C)nn(C)c3C)CC2)CC1	51*	9	32	12	-4	-13
Cc1ccc2[nH]c(=O)c(CN(CCCN(C)C)C(=S)NCCc3ccccc3)cc2c1	56*	2	-1	3	0	1
CCc1c(O)nc(SCC(=O)Nc2ccccc2)n(-c2ccccc2)c1=O	5	9	96*	-36	0	10
Cc1cc(C)nc(NC(=NCCc2c[nH]c3ccccc23)NC(=O)Nc2ccccc2)n1	52*	-4	49	42	-7	-9
COC(=O)/C=C/S(=O)(=O)c1ccc(NC(C)=O)cc1	105*	13	93*	91*	21	-22
CC(NC(=O)Cn1ncc(Cl)c(Cl)c1=O)C12CC3CC(CC(C3)C1)C2 (stereo not drawn)	97*	91*	98*	84*	108*	-78*
CC(O)C(NS(=O)(=O)c1ccc(Cl)cc1)C(=O)OCC(=O)c1ccc2c(c1)NC(=O)CO2 (stereo not drawn)	-8	-5	-9	29	14	-16
Cn1c2c(c(=O)n(C)c1=O)C(C(F)(F)F)(C(F)(F)F)N=C(c1ccccc1Cl)N2	12	5	-15	16	4	-24
O=C(NC1CCCCCCC1)c1cc(COc2ccc3ncccc3c2)on1	-10	16	88*	13	23	-16
COc1ccc(Nc2nc(N3CCCC3)c3ccccc3n2)cc1	60*	6	87*	-36	15	1
CC#CCN1c2ccccc2[C@]23C[C@@H](C(=O)OC)N(C(=O)OCC)C2=NC(C(=O)OC)=C(C(=O)OC)[C@H]13	-5	0	-1	-14	0	4
COC(=O)c1ccc(/C=C/C(=O)OCC(=O)Nc2sccc2C(N)=O)cc1	89*	6	-4	30	12	0
O=C1OCCC1Sc1nc2ccccc2c(=O)n1Cc1ccccc1 (stereo not drawn)	-8	16	-8	-1	16	4
Cc1nc(N2CCOCC2)c2cc(-c3ccccc3)sc2n1	-21	-72	26	4	-44	-1
C[C@H]1CN([C@@H](C)CO)S(=O)(=O)c2ccc(Br)cc2O[C@@H]1CN(C)Cc1cccc(F)c1	56*	16	14	-9	x	-2
O=C(NCc1ccccc1)/C(=C\c1ccc(F)cc1)NC(=O)c1ccco1	10	8	1	9	x	-11
CCCc1ccc2oc(C(=O)N3CCN(C4CCS(=O)(=O)C4)CC3)c(C)c2c1 (stereo not drawn)	-11	-11	2	-14	-8	0
Cc1cccc(-n2c(=S)[nH]c3sc4c(c3c2=O)CCc2ccccc2-4)c1	19	27	-6	-10	15	13
CCCCOc1ccc(/C(N)=N/O)cc1	-113	-153	-44	-8	-34	6
